The panel holds about 83,000 compounds, 20% with a hit somewhere; the sample as a whole holds those more often.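 Cell lines were cultured in 96-well plates, exposed to a single compound concentration, and assessed for percent growth 48 hours later.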 Values without a mark were called inactive. Activity calls are given as the source filed them. How the source made its calls: active means growth percent below 10; inactive means the rest.

This experiment concerns HOP-62 NSCLC. The experiment can be described thus: NCI-60 one-dose screen, 48 h (100 = growth as untreated, 0 = no growth, -100 = all killed). To be noted: 10 µM unless noted.
As for `COc1cc(C2c3cc(OC(C)=O)c(OC)cc3CC3C(=O)OCC32)ccc1OC(C)=O` (centres undefined), the growth is 91.8%.

`CCOC(=O)c1ccc(NC(=O)c2nc(-c3cc(OC)c(OC)c(OC)c3)n(-c3ccc(Cl)cc3)n2)cc1`: the growth was 97.6%.

For `Cc1nc2sc(C(=O)Nc3cccc(Br)c3)c(N)c2cc1C(O)c1ccccc1` (centres undefined), the growth is 47.5%.

Turning to `OB1OCc2cc(/C=C/c3cccc(C(F)(F)F)c3)ccc21`, the growth was -17.7% (active).

Regarding `COC(=O)[C@@H](CCCCNC(=O)[C@]12CCC(C)(C)C[C@@H]1C1=CC[C@@H]3[C@@]4(C)C/C(=C/c5ccco5)C(=O)C(C)(C)[C@@H]4CC[C@@]3(C)[C@]1(C)CC2)NC(=O)[C@]12CCC(C)(C)C[C@@H]1C1=CC[C@@H]3[C@@]4(C)C/C(=C/c5ccco5)C(=O)C(C)(C)[C@@H]4CC[C@@]3(C)[C@]1(C)CC2`, the growth was 104%.

On to `COc1c(C(=O)Nc2ccc(C)c(Br)c2)ccc2ccccc12`, for which the growth was 99.8%.

Take `COC(=O)CC[C@@H]1O[C@@H](c2cccc(C(F)(F)F)c2)[C@@H](O)[C@H]1O`: the growth is 103%.

As for `COc1ccc(/C=C(\C#N)n2nnc3cc(F)c(F)cc32)cc1`, the growth was 49.6%.

`CCCC/C(CC)=N\NS(=O)(=O)c1ccc([N+](=O)[O-])cc1`: the growth is 96.7%.

As to `CCC(C(=O)[C@@H](C)[C@@H](O)[C@H](C)[C@@H]1O[C@@H]([C@@H](CC)C(=O)ONC(=O)c2ccccc2)CC[C@@H]1C)[C@H]1O[C@]2(C=CC(=O)[C@]3(CC[C@@](C)([C@H]4CC[C@](O)(CC)[C@H](C)O4)O3)O2)[C@H](C)C[C@@H]1C` (some centres undefined), the growth was 26.5%.

`COC(=O)[C@]12CCC(C)(C)C[C@H]1[C@H]1/C(=N/OCCc3nn[nH]n3)C[C@@H]3[C@@]4(C)CC[C@H](OC(C)=O)C(C)(C)[C@@H]4CC[C@@]3(C)[C@]1(C)CC2`: the growth was 34%.

In the case of `N#CC(C#N)N=Nc1ccc(Br)cc1`, the growth is 80.1%.

As to `CCOC(=O)NC(C)C`, the growth was 93.4%.

In the case of `CCCNC(=O)Nc1ccc2cc3ccc(NC(=O)NCCC)cc3nc2c1`, the growth was 81.8%.

In the case of `C=CCN=c1sc2c(n1NC(=O)c1cc3ccc1CCc1ccc(cc1)CC3)C(=O)c1ccccc1C2=O`, the growth was 19.5%.

For the compound `Cc1ccc2c(n1)C(=O)C(Br)=C(CC(C)C)C2=O`, the growth was 97.1%.

For the compound `CC(C)COc1nc2c(c(=O)n(C)c(=O)n2C)n1C`, the growth is 99%.

With `Cc1ccccc1/C=C/C(=O)c1cccc(OCCCCOc2cccc(C(=O)/C=C/c3ccccc3C)c2)c1`, the growth is 102%.

Take `COc1ccc2cc1Oc1ccc(cc1)C[C@H]1c3c(cc4c(c3Oc3cc5c(cc3OC)CCN(C)[C@@H]5C2)OCO4)CCN1C`: the growth is 115%.

As for `CCOC(=O)c1csc(NC(=O)COc2ccc(/C=C3\Oc4ccccc4C3=O)cc2)n1`, the growth is 72.6%.

As for `CC(C)C1=NOC(=O)C1=Cc1cn(-c2ccccc2)nc1-c1ccc(F)cc1`, the growth was 90.1%.

As to `CCOC(=O)C/C(=N\Nc1cc(=O)[nH]c2ccc(Br)cc12)C(=O)OCC`, the growth is 95.9%.

As for `Cc1cc(=O)n(C(=O)Nc2ccccc2Cl)c2cc(O)ccc12`, the growth was 89.2%.

As for `CSc1nnc(-c2cc3c([nH]c4ccccc43)c(-c3cccc(O)c3)n2)n1-c1ccccc1`, the growth is 47.6%.

The values are drawn from PubChem BioAssay (NCI).
